Source: PubChem BioAssay
The source made the active and inactive calls.

Assays:
[1] = optical density shifts of acrAB sulA E. coli – strain DRC41, OD650, 48 h, E. coli filamentation inducer project, primary screen (AID 1152); settings: higher = more signal, called active from +8 up or from −8 down;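 also: E. coli MC1000 strain DRC41 lacking acrAB efflux pump and sulA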
[2] = probe aLefty1 binding on compound microarray – biochemical, small-molecule microarray, 635/667 nm fluorescence, primary screen (AID 1153); settings: higher = more signal;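 also: score merges spot fluorescence with signal-to-noise ratio from the scanned slide images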
[3] = plasmodial surface anion channel blockers, osmotic lysis – cell-based, P. falciparum Indochina, OD700, 1 h, primary screen (AID 1154); settings: P. falciparum Indochina infected RBC osmotic lysis, higher = more signal, called active from +8 up or from −8 down
[4] = plasmodial surface anion channel blockers, osmotic lysis – cell-based, P. falciparum Indochina, OD700, 2 h, primary screen (AID 1155);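 also: lysis reports solute entry through the parasite surface anion channel PSAC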; settings: P. falciparum Indochina infected erythrocytes, higher = more signal, called active from +8 up or from −8 down
[5] = changes in parasitized red cell lysis, either direction – P. falciparum Indochina, OD700, 3 h, PSAC antagonist project, primary screen (AID 1156); settings: P. falciparum-infected erythrocytes, osmotic lysis, higher = more signal, called active from +8 up or from −8 down
[6] = plasmodial surface anion channel blockers, osmotic lysis – cell-based, P. falciparum Indochina, OD700, 18 h, primary screen (AID 1157); settings: P. falciparum Indochina infected erythrocytes, osmotic lysis OD700, 18 h; higher = more signal, called active from +8 up or from −8 down
[7] = S6 kinase pathway phospho-S6 level changes – cell-based, A549, cytoblot, luminescence, serum-stimulated, primary screen (AID 1158); settings: 5 h, higher = more signal;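 also: serum-stimulated A549 lung adenocarcinoma cells; signal is phosphorylated S6 detected by cytoblot immunostaining with HRP secondary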
[8] = molecular target: NADPH oxidase 2 (Homo sapiens) (UniProt P04839); assay: compounds shifting NOX2 Amplex Red fluorescence – cell-based, HEK293-NOX2, PMA-stimulated, NOX inhibitor project, primary screen (AID 1159); settings: 45 min, higher = more signal, called active from +8 up or from −8 down; also: test concentration not given here
[9] = molecular target: NADPH oxidase 4 (Homo sapiens) (UniProt Q9NPH5); assay: compounds shifting NOX4 Amplex Red fluorescence – cell-based, HEK293-NOX4, tetracycline-induced, NOX inhibitor project, primary screen (AID 1160); settings: HEK293-NOX4, Amplex Red H2O2 fluorescence, 45 min; higher = more signal, called active from +8 up or from −8 down
[10] = molecular target: NADPH oxidase 5 (Homo sapiens) (UniProt Q96PH1); assay: compounds shifting NOX5 Amplex Red fluorescence – cell-based, HEK293-NOX5, NOX inhibitor project, primary screen (AID 1161); settings: HEK293-NOX5, ionomycin, 45 min, higher = more signal
Sequence of NADPH oxidase 5 (Homo sapiens) (Q96PH1 whole entry, looked up): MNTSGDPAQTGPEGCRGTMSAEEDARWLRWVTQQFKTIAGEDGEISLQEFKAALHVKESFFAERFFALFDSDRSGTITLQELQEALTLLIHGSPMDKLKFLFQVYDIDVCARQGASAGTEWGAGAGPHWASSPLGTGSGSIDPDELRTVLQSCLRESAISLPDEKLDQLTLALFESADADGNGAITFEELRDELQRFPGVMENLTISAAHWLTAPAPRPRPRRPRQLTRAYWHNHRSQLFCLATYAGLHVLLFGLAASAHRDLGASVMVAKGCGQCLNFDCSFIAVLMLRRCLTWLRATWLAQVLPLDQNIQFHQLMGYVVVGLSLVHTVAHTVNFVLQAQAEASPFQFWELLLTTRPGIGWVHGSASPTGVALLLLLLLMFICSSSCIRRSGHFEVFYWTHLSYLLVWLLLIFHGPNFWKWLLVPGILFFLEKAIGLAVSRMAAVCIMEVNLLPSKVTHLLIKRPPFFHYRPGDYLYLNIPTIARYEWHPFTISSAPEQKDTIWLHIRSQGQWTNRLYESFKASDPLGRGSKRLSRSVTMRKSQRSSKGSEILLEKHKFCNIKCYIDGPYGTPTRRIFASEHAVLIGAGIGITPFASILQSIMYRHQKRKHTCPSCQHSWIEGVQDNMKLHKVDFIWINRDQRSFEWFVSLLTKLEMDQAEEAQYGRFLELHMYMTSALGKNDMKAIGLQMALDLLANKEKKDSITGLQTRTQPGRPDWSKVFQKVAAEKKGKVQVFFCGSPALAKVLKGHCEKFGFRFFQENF

Sequence of NADPH oxidase 2 (Homo sapiens) (P04839 whole entry, looked up): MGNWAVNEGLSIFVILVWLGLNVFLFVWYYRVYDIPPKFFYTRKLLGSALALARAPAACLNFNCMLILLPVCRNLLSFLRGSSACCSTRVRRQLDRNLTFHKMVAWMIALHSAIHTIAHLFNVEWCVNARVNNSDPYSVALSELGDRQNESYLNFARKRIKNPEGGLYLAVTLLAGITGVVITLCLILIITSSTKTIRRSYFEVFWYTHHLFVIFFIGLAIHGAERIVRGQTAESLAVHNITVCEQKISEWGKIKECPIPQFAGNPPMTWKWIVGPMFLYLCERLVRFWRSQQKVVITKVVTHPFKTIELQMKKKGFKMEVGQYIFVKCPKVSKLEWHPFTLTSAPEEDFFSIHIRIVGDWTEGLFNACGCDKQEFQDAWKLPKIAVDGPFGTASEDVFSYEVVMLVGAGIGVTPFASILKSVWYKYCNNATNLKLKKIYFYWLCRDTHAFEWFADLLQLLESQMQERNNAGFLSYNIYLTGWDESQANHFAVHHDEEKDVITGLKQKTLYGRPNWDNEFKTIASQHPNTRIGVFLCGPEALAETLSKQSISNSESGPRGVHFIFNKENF
Sequence of NADPH oxidase 4 (Homo sapiens) (Q9NPH5 whole entry, looked up): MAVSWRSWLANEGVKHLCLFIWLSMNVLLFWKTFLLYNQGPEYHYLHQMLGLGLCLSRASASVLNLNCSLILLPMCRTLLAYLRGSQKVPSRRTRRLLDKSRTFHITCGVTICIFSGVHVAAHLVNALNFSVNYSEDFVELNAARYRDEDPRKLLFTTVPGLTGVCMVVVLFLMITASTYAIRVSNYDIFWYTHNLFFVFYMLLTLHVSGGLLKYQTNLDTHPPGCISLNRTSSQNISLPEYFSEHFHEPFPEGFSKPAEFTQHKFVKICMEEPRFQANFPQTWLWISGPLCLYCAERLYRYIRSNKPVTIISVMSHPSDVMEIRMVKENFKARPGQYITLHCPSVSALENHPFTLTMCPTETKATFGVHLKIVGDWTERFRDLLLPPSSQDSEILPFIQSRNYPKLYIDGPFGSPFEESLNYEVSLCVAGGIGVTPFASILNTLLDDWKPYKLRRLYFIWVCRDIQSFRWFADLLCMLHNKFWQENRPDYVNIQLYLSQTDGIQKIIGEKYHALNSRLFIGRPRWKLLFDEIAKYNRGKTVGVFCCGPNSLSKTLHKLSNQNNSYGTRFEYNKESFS

Compound	z-score [1]	composite z-score [2]	z-score [3]	z-score [4]	z-score [5]	z-score [6]	z-score [7]	z-score [8]	z-score [9]	z-score [10]
O=C1O[C@H](c2ccccc2)[C@H](c2ccccc2)N2[C@H]1[C@@H](C(=O)N1CCCCCCC1)[C@]1(C(=O)Nc3ccc(C#CC4=CCCCC4)cc31)[C@H]2c1ccc(O)cc1	-0.306 (inactive)	3.07	0.123 (inactive)	-0.131 (inactive)	0.0311 (inactive)	0.482 (inactive)	-0.0408	0.855 (inactive)	0.494 (inactive)	0.322
COC(=O)[C@@]1(Cc2ccc(OC)cc2)[C@H]2c3cc(C(=O)N4CCCC4)n(CCN4CCOCC4)c3C[C@H]2CN1C(=O)c1ccccc1	-0.861 (inactive)	2.2	0.32 (inactive)	-0.288 (inactive)	0.366 (inactive)	0.225 (inactive)	-0.286	0.99 (inactive)	-0.245 (inactive)	-3.66
COc1ccc([Si](C)(C)[C@@H]2[C@@H](CCO)O[C@]3(C(=O)N(Cc4ccc(N5C(=O)c6cccc7cccc5c67)cc4)c4ccccc43)[C@H]2C)cc1	0.317 (inactive)	0.0355	3.28 (inactive)	3.22 (inactive)	0.146 (inactive)	2.22 (inactive)	-0.511	0.806 (inactive)	0.417 (inactive)	2.96
CC(C)(C)OC(=O)CC[C@@]1(C(=O)NCC(O)CO)N=C(c2ccc(OCCCO)cc2)O[C@@H]1c1ccccc1 (stereo not given in full)	-0.0744 (inactive)	0.0004	20.4 (active)	2.42 (inactive)	0.384 (inactive)	0.519 (inactive)	0.0391	0.0533 (inactive)	0.626 (inactive)	1.45
Cc1cc(C)c(C(O)C2C=CC3C(=O)NC(=O)C3N2Nc2ccccn2)c(C)c1 (stereo not given)	-1.14 (inactive)	0.469	1.02 (inactive)	0.742 (inactive)	-0.0209 (inactive)	1.07 (inactive)	-1.25	-1.49 (inactive)	-1.33 (inactive)	-2.12
C=CCC(OC(C)=O)[C@@H]1[C@@H](N(Cc2cc3ccccc3o2)C(=O)c2cccc3ccccc23)c2cc(OCCCO)ccc2N1C(=O)Cc1ccc2ccccc2c1 (stereo not given in full)	-0.288 (inactive)	-0.0547	2.06 (inactive)	0.231 (inactive)	-0.336 (inactive)	0.332 (inactive)	0.778	0.39 (inactive)	-1.46 (inactive)	-2.19
Cc1ccc(S(=O)(=O)N2CC(C(=O)O)=CCC2c2ccccc2)cc1 (stereo not given)	-1.24 (inactive)	0.0717	1.17 (inactive)	1.1 (inactive)	1.13 (inactive)	0.879 (inactive)	-0.55	-0.363 (inactive)	-1.02 (inactive)	-1.02
CN1C(=O)C2C=CC(C(O)C(C)(C)C)N(Nc3ccccc3)C2C1=O (stereo not given)	-1.06 (inactive)	-0.0838	0.931 (inactive)	1.05 (inactive)	0.156 (inactive)	1.12 (inactive)	-1.04	-1.09 (inactive)	-3.48 (inactive)	-1.54
COC(=O)C(CC#Cc1ccc2c(c1)[C@]1(C(=O)N2)[C@H](C(=O)N2CCCCCCC2)[C@H]2C(=O)O[C@H](c3ccccc3)[C@H](c3ccccc3)N2[C@@H]1c1ccccc1OCCO)C(=O)OC	-0.984 (inactive)	3.08	1.49 (inactive)	0.918 (inactive)	0.573 (inactive)	0.417 (inactive)	-0.0756	0.445 (inactive)	0.262 (inactive)	1.22
COC(=O)[C@@]1(Cc2ccccc2)[C@H]2c3cc(C(=O)N(C)C)n(Cc4ccccc4)c3C[C@H]2CN1C(=O)c1ccccc1	-1.39 (inactive)	0.177	1.54 (inactive)	0.488 (inactive)	0.775 (inactive)	0.667 (inactive)	-0.608	0.543 (inactive)	-0.0416 (inactive)	-0.0705
[N-]=[N+]=NCc1ccccc1[C@@H]1OC(c2ccc(OCCCO)cc2)=N[C@]1(Cc1ccccc1N=[N+]=[N-])C(N)=O	-0.386 (inactive)	0.636	20.5 (active)	2.68 (inactive)	1.5 (inactive)	0.54 (inactive)	-0.0826	-1.07 (inactive)	-0.527 (inactive)	0.12
CCOC(=O)C=Cc1cccc(OC)c1O	-0.572 (inactive)	-0.184	21.2 (active)	2.21 (inactive)	0.957 (inactive)	-1.28 (inactive)	1.73	-5.37 (inactive)	-5.92 (inactive)	-6.34
COc1ccc(C(=O)Nc2cccc(CN3C(=O)[C@@]4(O[C@@H](CCn5cc([C@H](O)c6ccccc6)nn5)[C@H]([Si](C)(C)c5ccc(OC)cc5)[C@H]4C)c4ccccc43)c2)cc1	-0.677 (inactive)	0.379	4.91 (inactive)	0.715 (inactive)	0.618 (inactive)	1.04 (inactive)	0.858	-0.492 (inactive)	0.663 (inactive)	2.23
